PubChem BioAssay AID504710 (Sanford-Burnham Center for Chemical Genomics, 2011)
A number with no mark means an inactive call. Activity calls are given as the source filed them.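 The calls were made as follows: active = inhibition reaching about 16% in any single replicate (limit read from the data); inactive = the rest.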

biological target: Hexokinase HKDC1 (Homo sapiens) (UniProt Q2TB90); experiment: compounds lowering human HKDC1 activity – biochemical, single concentration, confirmation (AID 504710); details: recombinant HKDC1, G6PDH/diaphorase/resazurin fluorescence; at 20 µM; stronger effect = higher value
Sequence (Q2TB90 whole entry, looked up): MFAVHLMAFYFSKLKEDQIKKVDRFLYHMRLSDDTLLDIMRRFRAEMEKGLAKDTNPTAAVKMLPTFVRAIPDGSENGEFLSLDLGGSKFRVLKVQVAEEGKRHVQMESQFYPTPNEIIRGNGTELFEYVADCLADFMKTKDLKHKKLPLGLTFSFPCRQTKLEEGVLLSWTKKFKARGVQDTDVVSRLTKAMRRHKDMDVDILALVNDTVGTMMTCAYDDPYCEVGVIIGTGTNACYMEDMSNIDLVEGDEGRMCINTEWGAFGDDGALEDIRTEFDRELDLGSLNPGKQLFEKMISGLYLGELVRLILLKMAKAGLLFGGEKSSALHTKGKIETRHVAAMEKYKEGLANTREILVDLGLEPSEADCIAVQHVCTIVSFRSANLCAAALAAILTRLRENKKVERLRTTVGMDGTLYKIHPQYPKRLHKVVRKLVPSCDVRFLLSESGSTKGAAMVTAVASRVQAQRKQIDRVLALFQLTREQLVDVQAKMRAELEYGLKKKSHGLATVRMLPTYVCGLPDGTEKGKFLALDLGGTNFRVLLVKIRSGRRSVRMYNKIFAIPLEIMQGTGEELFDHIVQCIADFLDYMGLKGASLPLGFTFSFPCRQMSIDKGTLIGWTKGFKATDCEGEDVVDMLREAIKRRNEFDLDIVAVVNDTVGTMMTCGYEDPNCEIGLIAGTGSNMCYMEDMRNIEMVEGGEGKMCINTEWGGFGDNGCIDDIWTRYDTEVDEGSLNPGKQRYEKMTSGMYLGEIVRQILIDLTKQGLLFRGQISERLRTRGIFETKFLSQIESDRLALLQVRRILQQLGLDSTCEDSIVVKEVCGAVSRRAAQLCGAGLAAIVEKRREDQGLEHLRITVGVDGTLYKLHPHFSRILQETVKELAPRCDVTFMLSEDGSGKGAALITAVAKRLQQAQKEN

SMILES	inhibition
CCc1ccc(C2=NNC(=Nc3cccc(S(=O)(=O)N(C)C)c3)SC2)cc1	-141%
O=C(O)c1ccccc1-c1c2cc(I)c(=O)c(I)c-2oc2c(I)c(O)c(I)cc12	43.5% (active)
Cn1c(SSc2ccc(-c3cccnc3)n2C)ccc1-c1cccnc1	-248%
CCOC(=O)/C=C(\C)Sc1cc(O)c2ccccc2c1O	53.6% (active)
CC(=O)NC1C(=O)N(CCN2CCOCC2)c2ccc(C)cc21 (configuration not stated)	69.7% (active)
CCOC(=O)c1c(C)[nH]c(C2=NNC(=Nc3ccccc3)SC2)c1C	-141%
O=C(CSc1cccc2cccnc12)N/N=C/c1cccnc1	-46.6%
CC(=O)NC1C(=O)N(CCN2CCOCC2)c2ccc(Br)cc21 (configuration not stated)	61% (active)
CCOC(=O)Cn1c2ccc(F)cc2c2nc(C)sc21	-36.6%
Cc1cc2nnc(SCC(=O)Nc3cc(S(=O)(=O)N4CCOCC4)ccc3Cl)n2c2ccccc12	37.4% (active)
Cc1ccc(C(=O)c2c(C)oc3c2C(=O)C(=O)c2ccccc2-3)cc1	46.2% (active)
COc1cc2c(cc1OC)-c1cc(NCc3ccccn3)nc(=O)n1CC2	54% (active)
Cc1cccc(-n2c3nc(=O)[nH]c(=O)c-3cc3cc([N+](=O)[O-])ccc32)c1	46.6% (active)
COC(=O)c1ccccc1NC1=C/C(=N\S(=O)(=O)c2ccc(C(=O)O)cc2)c2ccccc2C1=O	86% (active)
CCCc1nc2c(c(=O)c3ccccc3n2C)c(=O)n1-c1ccc(F)cc1	58.5% (active)
CC(=O)Nc1ccc(C2=NNC(=Nc3ccc(S(=O)(=O)N4CCOCC4)cc3)SC2)cc1	-234%
O=C(O)COc1ccc(/C=N/NC(=O)c2ccc(-c3csc(Nc4ccc(Cl)cc4)n3)cc2)cc1	24.2% (active)
CC1=NOC(=O)/C1=C\c1ccc(-c2ccc(Cl)cc2Cl)o1	47.4% (active)
Cc1nc([N+](=O)[O-])c(Br)n1Cc1ccc(Cl)c(Cl)c1	53.8% (active)

SMILES	inhibition
O=C1C(N2CCOCC2)=C(n2nnc3ccccc32)C(=O)c2ccccc21	54.8% (active)
O=[N+]([O-])c1ccc(NN=Cc2ccc(O)cc2O)nc1	50.8% (active)
CCOC(=O)C1=C(Cc2ccc(F)cc2)C(=O)c2ccccc2C1=O	59.2% (active)
O=c1c2ccccc2nc2n1CCC2	67.1% (active)
O=C(O)c1cc(O)c2c(c1)[C@@H]([C@H]1c3cc(C(=O)O)cc(O)c3C(=O)c3c(O[C@@H]4O[C@H](CO)[C@@H](O)[C@H](O)[C@H]4O)cccc31)c1cccc(OC3O[C@H](CO)[C@@H](O)[C@H](O)[C@H]3O)c1C2=O (some centres not stated)	50.9% (active)
CCCC(=O)NC1=C(Cl)C(=O)c2ccccc2C1=O	81.4% (active)
CSc1nc(N)nc2c1ncn2CC(=O)N[C@H](C)c1cccc2ccccc12	-73.5%
COc1ccc(-c2[nH]c(-c3ccc(SC)cc3)nc2SCC(=O)Nc2nccs2)cc1	-36.1%
Cc1onc(-c2ccccc2)c1C(=O)NNC(=S)NC(=O)c1ccc(Br)cc1	-56.7%
Cc1nc2c(c(=O)c3ccccc3n2C)c(=O)n1-c1ccc(F)cc1	52.9% (active)
O=C(CSc1nnc(CCCN2C(=O)c3cccc4cccc(c34)C2=O)n1-c1ccccc1)N1CCN(CCO)CC1	47.6% (active)
Cc1ccc2oc(=O)c3cnn(CC(=O)N4CCc5ccccc5C4)c3c2c1	-50.8%
O=S(=O)(NC1c2cccc3cccc(c23)C1N1CCNCC1)c1ccccc1 (configuration not stated)	-94.7%
O=C(O)c1cc(O)c2c(c1)[C@@H]([C@H]1c3cc(C(=O)O)cc(O)c3C(=O)c3c(O[C@@H]4O[C@H](CO)[C@@H](O)[C@H](O)[C@H]4O)cccc31)c1cccc(O[C@@H]3O[C@H](CO)[C@@H](O)[C@H](O)[C@H]3O)c1C2=O	34.1% (active)
Cc1oc2c(c1C(=O)c1ccc(Cl)cc1)C(=O)C(=O)c1ccccc1-2	46.1% (active)
Cc1cc(C)n2nc(SCc3nnc(SCc4ccccc4Cl)s3)nc2n1	43% (active)
O=c1[nH]c2ccccc2n2c(-c3ccccc3)nnc12	58.5% (active)
NC1=C(Br)C(=O)c2ncccc2C1=O	50.8% (active)
